Screening results as filed in PubChem.
The list is not random: actives were taken first. Their share in the collection is about 19%.
DT40 TDP1 CPT: qHTS for Inhibitors of human tyrosyl-DNA phosphodiesterase 1 (TDP1): qHTS in cells in presence of CPT | chicken DT40 Tdp1-/-;hTDP1 cells + 20 nM CPT, ATP luminescence, 48 h | Potency, µM (titrated, usually from 46.2 µM), without a hit: at the highest dose activity change, negative = growth inhibition, usual class: inhibitors | actives 12% (n = 420,000); also: potency is read from the fitted curve at half-maximal effect; nearly all actives have a fitted effect of over 55% in size
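Chicken DT40 Tdp1-/- cells stably complemented with human TDP1 were seeded at 400 cells/well in medium containing 20 nM camptothecin, exposed to pin-transferred compounds, and grown at 37 °C for at least 48 hr. Viability was read as ATP luminescence.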
TDP1 cell noCPT: qHTS for Inhibitors of human tyrosyl-DNA phosphodiesterase 1 (TDP1): qHTS in cells in absence of CPT. DT40 Tdp1-/- hTDP1 cells, no CPT, ATP luminescence, 48 h. Potency, µM (titrated, usually from 46.2 µM), for the others: top-dose activity change, negative = growth inhibition, usual class: inhibitors. actives 15% (n = 420,000); also: potency is read from the fitted curve at half-maximal effect; nearly all actives have a fitted effect of over 55% in size
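Stably hTDP1-transfected Tdp1-null chicken DT40 cells were treated with library compounds minus camptothecin and grown for at least 48 hr at 37 °C, after which cellular ATP was quantified by luminescence.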
IL-1B inflam inh: qHTS for Inhibitors of Inflammasome Signaling: IL-1-beta AlphaLISA Primary Screen | actives 4.7% (n = 360,000) | activity change, % at 57.5 µM | THP-1 LPS/ATP IL-1B secretion, AlphaLISA, 16 h; hits give low values; in the data active = activity change below about -50%; inconclusive = mostly about -30% to -49%
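THP-1 cells pretreated 1 hr with compounds (up to 57.5 uM final), then stimulated with LPS (250 ng/mL final) plus ATP (1.25 mM final); secreted IL-1B measured by AlphaLISA after 16 hr, decreased signal indicating inhibition.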
HT1080NT lethal: qHTS for induction of synthetic lethality in tumor cells producing 2HG: qHTS for the HT-1080-NT fibrosarcoma cell line; actives 1.6% (n = 360,000); Potency, µM (doses to about 46.1 µM), for the others: top-dose activity, negative = less viability, hits mostly cytotoxic; HT-1080-NT fibrosarcoma viability, CellTiter-Glo ATP luminescence, 48 h; AID 686970, 2013;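 also: NT is the 2HG producing partner of a matched IDH1 knockdown line; potency is read from the fitted curve at half-maximal effect; 0% = DMSO-treated cells and -100% = media-only wells without cells; nearly all actives have a fitted effect of over 55% in size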
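HT-1080-NT; 750 cells/well; 5% FBS RPMI; 48 h compound, 37 degrees C; CellTiter-Glo luminescence; curve fitting and curve-class assignment.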
HT1080 IDH1KD tx: qHTS for induction of synthetic lethality in tumor cells producing 2HG: qHTS for the HT-1080-IDH1KD cell line; HT-1080 IDH1 knockdown viability, ATP luminescence, 48 h; actives 2% (n = 360,000); Potency, µM (titrated, usually from 46.1 µM), inactives show top-dose activity, negative = toxicity, hits mostly cytotoxic;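 also: potency is read from the fitted curve at half-maximal effect; 0% = DMSO wells and -100% = cell-free medium wells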
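Knockdown cells (IDH1KD HT-1080) received compounds 2 h after plating at 750 cells/well and were kept 48 h at 37 °C in 5% FBS RPMI. A CellTiter-Glo luminescence read gave % activity for curve fitting.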
The depositor's hits bear a star; u = inconclusive; x = no result given. Unless noted, calls follow the shape of the dose curve; as a rule, active = well fitted curve in the direction sought with a large enough effect; inconclusive = small, poorly fitted or top-dose-only effect, or another doubt; inactive = no such curve, though single readings can be large; an effect the other way counts as inactive or inconclusive. Unless noted, % is scaled to controls: 0 for no effect and ±100 for the full control effect.

SMILES	DT40 TDP1 CPT	TDP1 cell noCPT	IL-1B inflam inh	HT1080NT lethal	HT1080 IDH1KD tx
COc1cc(O)c(CCC(=O)c2cc(OC)c(OC)c(OC)c2)c(OC)c1	21µM*	15µM*	9	5%	4%
N#CC1=C(S)N(c2ccc(F)cc2)C(c2cccs2)NC1=O (stereo unspecified)	8.2µM*	u	13	11%	10%
COc1ccccc1NC(=O)CSC1=Nc2ccccc2C2=NC(CCC(=O)NCCc3ccccc3)C(=O)N12 (stereo unspecified)	u	23µM*	x	x	x
CCc1ccc(-c2cn3c(n2)sc2cc(C(=O)NC4CCCCCC4)ccc23)cc1	12µM*	10µM*	x	x	x
Cc1ccc(NC2=C(N3CCOCC3)C(=O)c3ccccc3C2=O)cc1	21µM*	26µM*	-100*	u	u
CCc1nc2ccc(C(=O)N3CCN(S(=O)(=O)CC)CC3)cn2c1N(CC)CCOC	-3%	-2%	40	17%	u
CCOC(=O)C(=NCC1CCCO1)NNc1ccccc1Cl (stereo unspecified)	6%	-10%	3	10%	-3%
OCCN1CCN(c2ncnc3scc(-c4ccc(F)cc4)c23)CC1	-7%	4%	u	-11%	-17%
CC(Sc1nc2ccccc2s1)C(=O)NC1CCCc2ccccc21 (stereo unspecified)	u	23µM*	u	-3%	-1%
Cc1sc2ncn(CC(=O)NCCCN3CCC(C)CC3)c(=O)c2c1S(=O)(=O)N1CCC(C)CC1	11%	-1%	1	18%	1%
COc1ccc(S(=O)(=O)N2CC(O)C[C@H]2C(=O)OCC(=O)N2CCCCCC2)cc1 (stereo partly specified)	-2%	-21%	1	0%	4%
Cc1onc(-c2c(F)cccc2Cl)c1C(=O)N(Cc1ccccc1)C(C)C	u	9.2µM*	12	2%	-20%
COc1ccccc1N1CCN(C(=O)c2ccc(COc3cccc4c3OC(C)(C)C4)cc2)CC1	u	16µM*	u	-5%	-1%
COc1ccc(C(C(=O)NCC2CCCO2)N(C(=O)c2snc(C(N)=O)c2N)c2ccccc2)cc1OC (stereo unspecified)	-8%	-20%	3	0%	3%
COc1ccccc1N(CC1CO1)S(=O)(=O)c1ccccc1 (stereo unspecified)	u	u	-7	-12%	-16%
CN(C)c1ncnc2c1NC1=C(S2)C(=NCCCC(=O)O)CC(C)(C)C1	21µM*	u	-10	5%	6%
O=C(c1cc(-c2ccc(F)cc2)no1)N1CCN(Cc2ccc3c(c2)OCO3)CC1	u	16µM*	-23	-14%	-13%
COc1ccc(C(=O)NCC(=O)N/N=C/c2cn(C)c3ccccc23)cc1OC	-10%	1%	-9	-14%	-6%
CN(C)c1ccc(/C=C/C=N/Nc2nc(N3CCOCC3)nc(N3CCOCC3)n2)cc1	16µM*	u	-14	-8%	-3%
CCc1nnc(N/N=C/c2cc(Br)c(O)cc2O)n1N	4.1µM*	u	43	u	u
COc1ccc(/C=N/NC(=O)CSCC(=O)Nc2ccccc2)cc1OC	-4%	-6%	-18	7%	-6%
Cc1cc(Oc2ccc(Cl)cc2)nc(-c2ccccn2)n1	5.2µM*	5.2µM*	46	-10%	u
Cc1cc(NCCCn2ccnc2)n2nc(-c3ccc(F)cc3)cc2n1	-19%	-25%	-61*	-8%	-24%
Cc1cccc(NC(=O)c2cnccn2)c1	-5%	4%	-21	0%	-1%
COc1ccccc1/C=C/C(=O)OCCCN(C)C	7%	3%	27	-2%	0%
SMILES	DT40 TDP1 CPT	TDP1 cell noCPT	IL-1B inflam inh	HT1080NT lethal	HT1080 IDH1KD tx
CC(C)Oc1cccc(C(=O)C2CCCN(Cc3ccc4nonc4c3)C2)c1 (stereo unspecified)	-15%	-9%	6	-10%	-7%
Cc1cc(C)n(CCc2nc3c4ccccc4nc(SCc4ccc(Cl)cc4)n3n2)n1	7%	4%	x	x	x
COc1ccc(C2=NO[C@@H]3C(=O)N(c4ccc5c(c4)OCCO5)C(=O)[C@H]23)cc1OC	-7%	-6%	2	0%	5%
Cc1ccc(NC2=C(CC(=O)O)C(c3ccccc3)N(c3ccc(C)cc3)C2=O)cc1 (stereo unspecified)	16µM*	u	26	-10%	-5%
CCOc1ccc(-c2c(=O)n(OCc3ccccn3)c3ccccc3[n+]2[O-])cc1	21µM*	12µM*	-30	5%	28%
O=C(CNc1cccc(S(=O)(=O)N2CCCC2)c1)Nc1cccc(F)c1	-19%	u	-7	-1%	-12%
CCCCCc1cc(=O)oc2c(C(CCN3CCCC3)c3ccc(N(C)C)cc3)c(OC)cc(OC)c12 (stereo unspecified)	15µM*	8.2µM*	-76*	-20%	-24%
Cc1ccc(Cc2c(C3CCCCC3)nc3c(C)cc(Br)cn23)cc1	u	-18%	37	-11%	-19%
NC(=O)C1=C[C@H](c2ccc(Br)cc2)C[C@H](OCc2ccc(CO)cc2)O1	13µM*	21µM*	-13	6%	7%
Cc1cccc(NC(=O)CCCn2nc(C)c3c(C)n(-c4ccccc4)nc3c2=O)c1C	1%	-28%	x	x	x
Cc1csc(=O)n1CCC(=O)OCC(=O)NCc1ccccc1	8%	-6%	-1	2%	-2%
Cc1ccc(CCC(=O)Nc2ccc(Cl)cc2)o1	-18%	-4%	-5	u	u
c1cnc(N2CCN(c3cnccn3)CC2)nc1	u	5%	-7	3%	5%
Cc1ccc(-c2nnc(Nc3cccc(Br)c3)c3ccccc23)cc1S(=O)(=O)N1CCCCC1	-25%	-24%	x	x	x
COc1ccc(N(CC(=O)N2CCN(c3ccc(Cl)cc3)CC2)S(=O)(=O)c2c(C)n[nH]c2C)cc1	u	u	-62*	-23%	u
